# Assay results from the supplement of paper PMC11417369.
# Whole data set: some 25,000 sequences, median “ln(normalized median fluorescence intensity)” near 7.1, cut for the highest 2% near 10. Many of the other results were omitted from the sample, so the highest values are more common in it than they were.
# Tested on: PfSIP2 AP2 domain 1 (GST-tagged)
# Experiment: gcPBM binding intensity (ln(normalized median fluorescence intensity)); higher = stronger DNA binding
# Procedure, shortened: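 Probes on an Agilent 4 × 180k array were primer-extended, double-stranded and 36 bp long, taken from intergenic genomic regions, with negative controls added. GST-tagged P. falciparum DNA-binding domains from E. coli, about 25 μg on average, were applied to the array for 1 h in 1× PBS containing 1% milk, 0.2 mg/ml BSA, 0.5% salmon testes DNA and 0.03% Triton X-100. Binding intensity, obtained after Alexa488 anti-GST antibody detection and a 488 nm scan, is the highest Masliner-normalised natural-log median intensity across replicate spots of either probe orientation.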
row,Sequence,gcPBM binding intensity (ln)
1,CTAAAAATCTTTTGTTGTACTTTTAGATAATCAGGA [XGTACX_site3968],7.06
2,AATGTGCAAACAAACTGTACTTTTTTTTTTTTTTTT [XGTACX_site928],7.84
3,TTTTTTTTTTTTTGTTGTACCCATCATATATACATA [XGTACX_site4342],7.11
4,AAAATACATGGACACACACACACACCGATATATATA [CACACA_site5885],7.4
5,TGATTCTAACTTATGGTGCAACATTATGGACACCGT,10.7
6,TGTTTTTCATAGTGCACACATAACCAAAAATAGTAT [CACACA_site3150],10.8
7,TATTAAATATATATTACATGCAAAAAAAAAAAACAA [TGCATGCA_site705],7.13
8,TCATTAAAGGAAAAATGTACGTATAAATAAATATAT [XGTACX_site2587],7.07
9,TATGAATTTATCTACAACATTTGAAATAAATTAAAA [CACACA_negctrl_site79],6.72
10,AAAGGTTTATATGATACACACATAAGTGATCAGGTT [CACACA_site190],6.75
11,TATATACATGTGAGAGTGCATATAGACATAAAAAAT,8.96
12,ATACTATTTAAATGGGTGCTAAAAATAACAAAAATT,8.88
13,TTTTTATTACATAATTAAAAAAAATAATAAAATAAA [XGTACX_negctrl_site249],6.8
14,ATCATATTTATGTTGGTGCATTATGCATGGATTTTA [GTGCAC_site9795],9.92
15,AAGATAATTACGCACACACACACACGCCCACAACTA [CACACA_site7255],7.34
16,TATGGGTTTATATAGGTGCAATATATGTATATATAA,10.2
17,TTATATTTATATTTATGTACATATTTTGTGTGAAAA [XGTACX_site2367],7.27
18,TTTTTTTTTTTTTTGTGTACTAATATTATAAATTTT [XGTACX_site4405],7.01
19,AATATAATATTATATAGTACATATTTCTTTTATTTT [XGTACX_site22],6.82
20,AATACATATTCAAAGGTGCAAAATAAAAATATACAT [GTGCAC_site9743],11
21,CATGAATATTTTAATGTGCACATTTATCATTATATG,8.69
22,ATTATCCATCAAAAGGTGCAAATTTTTAATTATAAA [GTGCAC_site9932],11.1
23,AAATAAGAAAATCATAGTACATAGGAATAGAAGAAC [XGTACX_site3135],7.59
24,TAATTAGCATAATACACATGCATACATTTATATATA [TGCATGCA_site542],7.01
25,TGATATAAAATTAAAGTGCAAAAAAAAAATAAAAAA,8.36
26,AATAATATATGGTGTACACAAAAGTATAAATAATTT [CACACA_site5338],7.15

row,Sequence,gcPBM binding intensity (ln)
1,TTTTCAAAAATATATACACACATGCATATTACGGTG [CACACA_site775],6.98
2,AAGTGTATATAAAAATGTACATATTTCGATTTAAAT [XGTACX_site4161],7.11
3,AAAAAAAGAAAAATTGCACACACTTATAAAAATATA [CACACA_site4014],6.99
4,TATATTAACAAAATGGTGCAATAATTTCTATATTAT [GTGCAC_site9857],10.4
5,TTTTATAATCATAATAGTACTTTTTCTTTTTCACAT [XGTACX_site5017],6.7
6,TTTAAAAAATGTTATATTATATAATTAAAAAAAAAA [CACACA_negctrl_site1509],6.63
7,TATTTTCTCGTTTGCATGCACCTTATTTTATGTGGT [GTGCAC_site9470],10.8
8,TTTTTTTCTATAATACACCAGAAAAAAAAATTAAAA [TGCATGCA_negctrl_site257],6.96
9,TATACGTAATAATATGCACACAAATAAACTTTATAA [CACACA_site9166],8.88
10,ATATACATATATATATGTACTGAAAAGAAAAGAATT [XGTACX_site150],7.08
11,TAAATTTTTAAATACACACATACACCCATACAGACA [CACACA_site548],7.51
12,TTTTATATTCCACAAAAAATTATATAATAATAGAAC [CACACA_negctrl_site1741],7.26
13,TATATATATTTTTGTGTGCACTATAATATGAAAATA,10.8
14,GCTTTAATCTGAAAGTGTACAGATAATATATTTATA [XGTACX_site2462],7.15
15,TTTTTTTGTTAAAAGGTGCTAATATATATAAGTGCT,9.03
16,AAAAATAAAATGATGGTGCACATAAAGTATGGTTAC,11.3
17,TTTAAAATACAGAAGGTGCATTTAACATATTTGTAT,10.6
18,ATTATGCACGGACACACACACACACCCCTAAAAAAT [CACACA_site5426],7.88
19,ATTTATATTACCCTTGCATGTAGGTGCAATTTTTTT [TGCATGCA_site757],11
20,CACCCGCACGTATTTGCACACATTGCCACGTAATTA [CACACA_site5786],7.76
21,ATGAACTAAACTAATCGTACAATAAGTTTTATTATA [XGTACX_site4891],6.84
22,TATTTATATGTATATACATGCACATATATATGAAAC [TGCATGCA_site1005],7.7
23,TATCATATATGAAGGTGTACGATTTATTATATAAAT [XGTACX_site7010],7.04
24,ATATATATATATCACCGTACTTATATAATAACATGA [XGTACX_site4398],9.36
25,AAATAAAGAATATAAATACACACTTAAATATATATT [CACACA_site4007],6.73
26,ATAATTAAGTTATGTGTGCACTGTTAAAAATAAATG,10.4

row,Sequence,gcPBM binding intensity (ln)
1,CATTTGCACCCGCACACACACATAAAAAGAAAAATA [CACACA_site4350],11.6
2,TAAAGAAATAAATACATACACACATATATATATATA [CACACA_site3363],9.69
3,TTAAATACTAAAAAGTGTACACATACATAAAAAATT [XGTACX_site6261],7.32
4,TCATAAACATTATGCACACAAAAATAAAAAAAAATA [CACACA_site1115],7.52
5,TCATTTTAAATATGTGTGCACGTTATAATTTACACA,9.54
6,GCACATTTTTTTATCACACATATAATTACAATATAA [CACACA_site5585],7.74
7,AATTAAAAAATTATCACACATATATATATATATATA [CACACA_site5789],9.53
8,AAATATAATTAATGATGTACACTTATAGATATTGAT [XGTACX_site8435],7.09
9,TTTTAAGGTGTGAAGGTGCAAAAAGGTAAATAGGAA,10.8
10,ACAAATACAAAAAAAGGTACACACATAATATATTTA [XGTACX_site5515],7.04
11,ATATATTTATAATAGGTGCATATGTTTTATTTTTCC [GTGCAC_site9849],10.2
12,TATATAATCGAGTGCACACACAAAAAAAAAGTGAAC [CACACA_site1483],10.8
13,TATTATTATTTTATGGTGCAAAAAAAAAAAAAAAAA,10.6
14,ACACACAATACAAAAGTGCATATAATAATTAATCAT,8.76
15,GCCGCACCCAGATACGCACACAAGAAAAAAATATTC [CACACA_site3456],11.1
16,ATATAAAGTATGTTAGTGCACTTTTTTTTTTTTTTT [GTGCAC_site9419],11.2
17,TTTTGTTCATACAAATTGGAACAAGACAAAAATATA [XGTACX_negctrl_site327],7.16
18,TATATATATTAGTGTGCACACTTTTTATTTTTATCC [CACACA_site8506],8.6
19,TTTTGTCAACATTTTTATATTAGGTCTTGAACGATT [GTGCAC_negctrl_site72],6.9
20,TATATATGCATTAAAGTGTTTTTTTTTTTTTTTTTT [CACACA_negctrl_site1353],7.72
21,AAAAAAAAAAAAAACACACACATGCACCTCATATTA [CACACA_site556],11.4
22,ATAATAAATACACTAGTGCAAAATAATATATGTACT [GTGCAC_site9707],8.13
23,TTAAAAATGAACATATGTACATATATATATATATAT [XGTACX_site7923],9.39
24,TATATTTTATATATGGTGCAACTTTTATTTAAATAA,10.6
25,ATACATCGTATATAAGTGCATATTAAGGTCTTAAGA [GTGCAC_site9560],8.11
26,GGTATACATATTAAATGTACATATTTTAACAATAAG [XGTACX_site4868],7.1

row,Sequence,gcPBM binding intensity (ln)
1,ACATACATATGTAAATGTACAAAATATCCATAGATT [XGTACX_site2782],6.81
2,AAAGAAATAAGGTGCACACATATACATATATATATA [CACACA_site429],11.9
3,AATGTGTACGCACGCACACACAAAAAAATATATATA [CACACA_site2913],7.24
4,TATATACACATTTTTATACACACTTGTTTTATAAAA [CACACA_site8139],7.16
5,TACAAAAAAGAAGATATTCAAACAAAAACAAAAAAA [CACACA_negctrl_site1126],6.8
6,AGGATAAAAGTTATGGTGCATTAACCTATTTAAATA,10.2
7,TATATGTTTACTTAATGTACTTACATTTTTATAACA [XGTACX_site1100],6.91
8,TTTTTTGTTACAACAGTGCAAAAAAACCTTAATGTT,7.84
9,TCATTTTAATTAAAAGTGCAAAAAATAATATAACTA [GTGCAC_site9968],8.31
10,ATATGGATTATACATACATGCATACATACATACATA [TGCATGCA_site475],7.1
11,TAGATTATTATACTAGTGCAAATTATTTAAGAAAAA,8.09
12,ATTATTTTTCTATGTGTGCACGTGTGGAATGTGTCT [GTGCAC_site9507],10.3
13,ATATGGAATGATCATAGTACATAATTTAAAATTTTA [XGTACX_site3568],6.74
14,ATTTATTTATACAAAGTGCAATATTTTGTTAAAGTC [GTGCAC_site9618],7.89
15,TATTCAAAAATATAAACAATGAAACAGTATAATATG [CACACA_negctrl_site1482],7.09
16,ATATGTAAATAAATATGTACTCATTTATTATTTTAT [XGTACX_site8748],7.06
17,TAAAAATATTTTCATTGTACATATATATAAATATAT [XGTACX_site1123],6.97
18,ATTTTTTTTTTTTTTTTTTTTGCACCATAAAATAAT [CACACA_negctrl_site1324],11.3
19,TATGAGAAAAAAAGTACATGCACAAAATGTATATGT [TGCATGCA_site789],7.3
20,ACATAATAAAAATGACGTACAATTTTTTTTTTTCAT [XGTACX_site8340],7.01
21,GCATTATTATATATTTGTACATATTTTTTTTTAAAA [XGTACX_site5436],7.3
22,AAAAAAAATGATAATATACACACTTATGGGAGAGCG [CACACA_site2516],6.97
23,TTTTTTTTGATTTGTTTGCACTTATTTCCACAATAA,8.23
